This is a sample that favours compounds with a hit; in the whole collection about 28% have one here.
PLK1 kinase inh: blocks human PLK1 kinase activity | P53350 | recombinant PLK1 kinase, TR-FRET peptide phosphorylation | inhibition, % at 10 µM | 97,000 compounds, 0.53% hits;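 active means inhibition of 50% or more in the single-concentration screen; inactive means inhibition below 50%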;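 further: 0% = DMSO max control and 100% = H-89 dihydrochloride min control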
Target sequence (P53350 whole entry, looked up): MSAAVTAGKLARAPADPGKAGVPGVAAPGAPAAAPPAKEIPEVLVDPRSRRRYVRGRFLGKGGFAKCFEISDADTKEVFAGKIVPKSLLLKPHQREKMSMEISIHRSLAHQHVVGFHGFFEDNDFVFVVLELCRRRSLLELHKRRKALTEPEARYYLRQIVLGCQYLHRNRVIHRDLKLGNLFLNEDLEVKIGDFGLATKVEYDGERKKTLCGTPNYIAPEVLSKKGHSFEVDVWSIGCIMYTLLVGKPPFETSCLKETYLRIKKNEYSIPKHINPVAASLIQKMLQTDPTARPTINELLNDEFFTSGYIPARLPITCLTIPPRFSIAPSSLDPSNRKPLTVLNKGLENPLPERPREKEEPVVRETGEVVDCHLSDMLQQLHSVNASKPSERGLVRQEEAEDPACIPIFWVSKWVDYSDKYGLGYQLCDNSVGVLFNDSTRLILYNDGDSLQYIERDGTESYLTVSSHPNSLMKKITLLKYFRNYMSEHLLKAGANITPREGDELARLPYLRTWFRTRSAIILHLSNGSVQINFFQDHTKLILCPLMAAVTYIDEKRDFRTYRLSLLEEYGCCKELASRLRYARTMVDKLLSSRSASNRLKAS
CYP2C19 inh: inhibitors of human CYP2C19; 96,000 compounds, 21% hits; CYP2C19 Supersomes, luciferin-H EGE luminescence, 30 min; P33261; inhibition, % at 5 µM;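 active means CYP2C19 inhibition above a set limit at 5 µM in the primary screen, cut at about 50% in these data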;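 further: plate controls were negative control wells for no effect and 2.5 mM tranylcypromine positive control for full effect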
CYP2C9 act: CYP2C9 (human) activation; P11712; 96,000 compounds, 1.4% hits; recombinant CYP2C9, luciferin-H conversion, luminescence; hits give high values; factor 1 = untreated enzyme, 0 = blocked; activation factor at 5 µM;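 active means activation factor of 2 or more for CYP2C9 at a 5 µM dose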;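 further: 0 = sulfaphenazole-blocked wells and 1 = vehicle-only wells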
Plk1 PBD FP: Plk1 (human) PBD binding inhibition; P53350; Plk1 PBD phosphopeptide binding, fluorescence polarization; inhibition, %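 (tested at about 20 µM)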; 97,000 compounds, 0.13% hits; AID 693; in the data active means inhibition above about 34%, passing the limit was not always enough
CYP2C19 activ: increases human CYP2C19 enzyme activity. 96,000 tested, under 10 active. recombinant CYP2C19, luciferin-H EGE luminescence; hits give high values; 0 = fully inhibited enzyme, 1 = untreated enzyme. P33261. activation factor at 5 µM;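 active means activation factor of at least 2 at 5 µM in the primary screen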;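 further: 0 = wells with 2.5 mM tranylcypromine and 1 = vehicle-only wells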
CYP2C9 inh: blocks human cytochrome P450 2C9; P11712; AID 777; CYP2C9 Supersomes, luciferin-H conversion, luminescence; inhibition, % at 5 µM; 96,000 compounds, 20% hits;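 active means blocking of liver enzyme CYP2C9 beyond about 50% at 5 µM, limit read from the data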
An asterisk follows results filed as active; / = no result given.

SMILES	PLK1 kinase inh	CYP2C19 inh	CYP2C9 act	Plk1 PBD FP	CYP2C19 activ	CYP2C9 inh
Cc1ccc(Br)cc1S(=O)(=O)N1CCN(c2ccccc2)CC1	-7	64*	0.8	4	0.4	18
CCOc1ccccc1CNn1nnnc1N	-13	/	/	3	/	/
O=C(O)CSc1nnc(-c2ccncc2)n1C1CCCCC1	-22	-3	1.2	-6	1	-18
CC1(C)CC(=NO)CC(C)(C)N1	-7	8	0.7	7	0.9	34
O=P(CCCCCCCCCP(=O)(c1ccccc1)c1ccccc1)(c1ccccc1)c1ccccc1	-5	80*	0	-10	0.2	99*
Cc1ccc(N(C(=O)c2cccs2)C2C=CS(=O)(=O)C2)cc1 (stereo not drawn)	0	16	1	-2	0.8	-3
COc1cc(CN(C)CCc2ccccc2)ccc1OCc1ccccc1	-5	14	0.9	17	0.9	12
O=C(CN1CCOCC1)n1c2ccccc2c2ccccc21	-13	-1	1.2	-24	1	-19
CCC(c1nnnn1C1CCCC1)N1CCN(c2ccccc2)CC1 (stereo not drawn)	-11	21	0.5	0	0.8	46
Cc1ccc(S(=O)(=O)N2CCCC2C(=O)NC2CCCCC2)cc1 (stereo not drawn)	-12	77*	0.7	-9	0.2	30
COc1ccc(OC)c(S(=O)(=O)Nc2cccc(F)c2)c1	-38	89*	0.3	17	0.1	68*
COc1ccc(CCNCc2csc3nc4ccccc4n23)cc1OC	-13	20	0.8	-13	0.8	25
COc1ccc(NC(=O)c2ccccc2NC(=O)COc2ccccc2)cc1	-13	-18	0.5	8	1.2	52*
Cc1nn(CC(=O)N2CCOCC2)c(=O)c2ccccc12	-6	-4	1.1	-8	1	-12
CCn1c(CNc2cccc(Cl)c2)nnc1SCc1ccccc1	-6	56*	0.7	12	0.4	33
CC(=O)Nc1ccc(N2CCCC2)cc1	-12	7	1.2	-2	0.9	-16
Nn1c(N2CCCCC2)nc2ccccc21	-8	16	1.1	-1	0.8	-12
COc1ccc(S(=O)(=O)N2CCN(c3ccccn3)CC2)cc1OC	-2	70*	0.6	-7	0.3	37
CCCc1nc2oc3c(N4CCNCC4)ncnc3c2c2c1CCCC2	/	9	0.9	/	0.9	9
Cc1ccc(-c2nc3ncccc3o2)cc1NC(=O)c1sc2ccccc2c1Cl	-35	15	0.6	12	0.8	43
COc1cccc(NS(=O)(=O)c2ccc3c(c2)CCCN3C(C)=O)c1	-3	96*	0.4	-20	0	56*
Cc1ccc(-c2nc(-c3ccccc3)no2)c(Cl)c1	-13	-14	1.1	3	1.1	-14
COc1ccc(CN2C(=O)CCC2(C)C(=O)NC2CCCCCC2)cc1 (stereo not drawn)	-16	3	1	-4	1	-4
O=C(COc1ccc(Br)cc1)c1ccc2c(c1)CCCC2	-8	52*	1.6	-8	0.5	-62
Oc1ccc(-c2onc(C(F)(F)F)c2-c2cscn2)c(O)c1	-11	76*	2.3*	14	0.2	-130
SMILES	PLK1 kinase inh	CYP2C19 inh	CYP2C9 act	Plk1 PBD FP	CYP2C19 activ	CYP2C9 inh
Cc1ccc(-c2cc(C(=O)Nc3ccc(S(=O)(=O)Nc4cc(C)on4)cc3)c3ccccc3n2)c(C)c1	-9	-3	0.6	-7	1	41
O=C(NCC1(N2CCOCC2)CCCCC1)c1ccc(Cl)c(S(=O)(=O)NCc2ccco2)c1	10	53*	0.3	-20	0.5	71*
CN(C)S(=O)(=O)c1cccc(-c2nnc(SCc3ccc4c(c3)OCCO4)o2)c1	/	64*	0.1	/	0.4	92*
O=C(CCCCCn1c(SCC(=O)c2ccccc2)nc2ccccc2c1=O)NCc1ccco1	1	82*	0	14	0.2	98*
COc1ccc(-c2noc(C)c2-c2ccc3ccccc3n2)c(O)c1	4	100*	0.3	-20	0	72*
CCN(CC(=O)NC1CCCCCC1)S(=O)(=O)c1ccccc1	-11	28	0.8	-8	0.7	21
Cc1cccc(C2Nc3ccccc3C(=O)N2CCc2ccccc2)n1 (stereo not drawn)	-8	61*	0.4	-5	0.4	61*
O=C1Cc2ccccc2C(=O)N1CCc1ccccc1	-22	52*	1	-27	0.5	2
COc1cc(NC(=O)C(C)C)ccc1NC(=O)c1ccco1	-9	14	0.4	10	0.9	64*
NC(=O)NC(Cc1ccccc1)C(=O)O (stereo not drawn)	/	-7	1	/	1.1	-3
C=CCN=C(NC#N)SCCc1ccccc1	/	93*	0.5	/	0.1	52*
O=S(=O)(Nc1nccs1)c1ccc(Cl)cc1	-3	21	0.5	25	0.8	50*
Cc1nn(-c2ccccc2)c2sc(C(=O)OCN3C(=O)c4ccccc4C3=O)cc12	/	24	0.8	/	0.8	16
Nc1c(S(=O)(=O)c2ccccc2)c2nc3ccccc3nc2n1Cc1ccco1	-2	18	0.6	-20	0.8	36
CC(/C=C1\N=C(SCc2ccccc2Cl)SC1=O)=C\c1ccccc1	-12	24	0.7	10	0.8	30
CC1CC(C)CN(CCCNC(=O)CCNC(=O)Cn2ccc3ccccc3c2=O)C1 (stereo not drawn)	1	8	1	6	0.9	-1
O=C(NC1CCN(C(=O)Nc2cccc(F)c2)CC1)C1CCCCC1	0	0	1	9	1	3
CCCNc1nc(NCC)nc(OC)n1	-6	3	1.3	-17	1	-31
N#Cc1c(-c2ccccc2)ccn(Cc2ccc(Cl)cc2)c1=O	-10	36	0.5	9	0.6	54*
O=c1c2ccsc2ncn1Cc1cccc(C(F)(F)F)c1	-7	35	0.5	26	0.6	53*
O=C(CCc1nc(-c2cccs2)no1)NCc1ccc(F)cc1Cl	4	87*	0.3	3	0.1	66*
COc1cc2c(cc1OC)C(c1cccc(OC)c1OC)CC(=O)N2 (stereo not drawn)	-4	18	0.7	6	0.8	32
CCNS(=O)(=O)c1ccc2c3c(cccc13)C(=O)N2	-13	70*	0.7	24	0.3	29
Cc1ccc(S(=O)(=O)N2CCN(C(=O)c3c(C)nn(-c4ccccc4)c3Cl)CC2)cc1	/	17	0.5	/	0.8	50*

From PubChem
